PI4K2A inh: qHTS for small molecular inhibitors of PI4K2A | Phosphatidylinositol 4-kinase type 2-alpha (Homo sapiens), Q9BTU6 | purified PI4K2A, ADP-Glo luminescence, 1 h; hits give low values | activity change, negative = inhibition, % at 76.9 µM | hit rate 0.13% among 420,000 | AID 1346378, 2018; in the data active means activity change below about -50%; inconclusive means mostly about -30% to -49%;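 further: -100% = wells without enzyme as full effect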
Target sequence (Q9BTU6 whole entry, looked up): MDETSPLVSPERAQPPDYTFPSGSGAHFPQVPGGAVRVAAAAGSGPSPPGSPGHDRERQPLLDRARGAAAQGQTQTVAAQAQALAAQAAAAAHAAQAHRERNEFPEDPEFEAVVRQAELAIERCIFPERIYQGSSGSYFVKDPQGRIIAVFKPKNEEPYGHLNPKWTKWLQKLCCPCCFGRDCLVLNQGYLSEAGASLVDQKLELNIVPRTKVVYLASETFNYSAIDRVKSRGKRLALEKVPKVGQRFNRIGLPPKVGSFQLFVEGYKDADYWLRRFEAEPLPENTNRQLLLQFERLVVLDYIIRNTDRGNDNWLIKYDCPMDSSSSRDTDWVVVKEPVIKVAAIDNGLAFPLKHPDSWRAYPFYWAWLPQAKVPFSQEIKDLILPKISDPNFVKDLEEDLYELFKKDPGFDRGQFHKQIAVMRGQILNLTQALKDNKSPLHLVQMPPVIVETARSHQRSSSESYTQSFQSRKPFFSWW
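Compounds are screened against recombinant PI4K2A using PI as substrate and ATP, the latter dispensed at 300 microM. Reactions run one hour at ambient temperature before ADP-Glo detection; full inhibition defined by wells lacking enzyme.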
Pin1 inhibitor: qHTS Assay to Find Inhibitors of Pin1. Peptidyl-prolyl cis-trans isomerase NIMA-interacting 1 (Homo sapiens), Q13526. Potency, µM (doses to about 115 µM), without a hit: at the top dose activity, negative = inhibition, actives largely listed as inhibitors. AID 504891, 2011. hit rate 0.009% among 390,000. Pin1 FP peptide displacement, HiFluor488, 10 min; active means well fitted inhibition curve with a large enough effect in the polarisation, with a control signal flat, not every such curve was filed as active; inconclusive means small, poorly fitted or top-dose-only effect, or effect the other way, or a change in a side signal; inactive means no such curve, though single readings can be large or run the other way; the % refers to the polarisation; further: potency means the concentration at half of the fitted maximal effect
Target sequence (Q13526 whole entry, looked up): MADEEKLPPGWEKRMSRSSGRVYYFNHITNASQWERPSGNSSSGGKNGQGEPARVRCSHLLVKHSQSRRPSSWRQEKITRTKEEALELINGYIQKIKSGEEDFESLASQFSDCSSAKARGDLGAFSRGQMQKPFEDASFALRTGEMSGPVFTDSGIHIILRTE
Tb PGK inh: qHTS Assay to Find Inhibitors of Phosphoglycerate Kinase; PGK/GAPDH coupled, Kinase-Glo luminescence, 60 min; AID 602233, 2012; hit rate 0.043% among 380,000; Potency, µM (highest dose often 57.5 µM), for the others: at the highest dose activity change, negative = inhibition, hits mostly inhibitors; further: potency means the concentration at half of the fitted maximal effect; nearly all actives have a fitted effect of over 60% in size
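Recombinant glycosomal PGK reaction used 1,3-bisphosphoglycerate generated in-well by GAPDH (100nM final) in 100mM TEA pH 7.6, 5mM MgCl2, 0.01% Tween-20. After 60 minutes at room temperature, ATP was read by Kinase-Glo Plus luminescence end-point.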
Tb PFK block: qHTS Assay to Find Inhibitors of T. brucei phosphofructokinase; ATP-dependent 6-phosphofructokinase (Trypanosoma brucei brucei), O15648; T. brucei PFK, ADP-Glo luminescence; Potency, µM (doses to about 57.5 µM), for inactives: at the highest dose activity, negative = inhibition, usual class: inhibitors; hit rate 0.17% among 330,000;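 further: potency means the concentration at half of the fitted maximal effect; 0% = uninhibited 1x PFK enzyme wells and -100% = no-enzyme wells; nearly all actives have a fitted effect of over 60% in size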
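PFK 1.25 nM, F6P 0.5 mM, ATP 0.1 mM, 0.1 M TEA pH 8.0, 5 mM MgCl2, 0.01% Tween20, 0.1% BSA; 45 min RT. ADP-Glo readout. qHTS titration up to 57 uM; curves fitted, compounds curve-classed.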
PI5P4Ka inh: qHTS for Inhibitors of phosphatidylinositol 5-phosphate 4-kinase (PI5P4K). PI5P4Kalpha enzyme, ADP-Glo luminescence, 60 min; hits give low values. hit rate 1.2% among 330,000. max response, %. AID 652105, 2013; active means max response of -50% or lower; inconclusive means between -30% and -50%; inactive means -30% or higher; further: value at the top dose of about 77 µM
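qHTS, 1536-well: enzyme/substrate mix, compound by pin tool, 5 microM ATP final; RT 60 min; ADP-Glo reagents 1 (45 min) then 2 (30 min); luminescence.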
Starred values were filed as active, the others as inactive; i = inactive; ? = inconclusive; · = no result given; ! = not confirmed by another sample. This is one part of a sample in which hits are shown more often than they occur. Unless noted, the call rests on the fitted dose curve; in most records, active means well fitted curve in the direction sought with a large enough effect; inconclusive means small, poorly fitted or top-dose-only effect, or another doubt; inactive means no such curve, though single readings can be large; an effect the other way counts as inactive or inconclusive. Unless noted, on the % scale 0 is the no-effect control and ±100 the full control effect.

SMILES	PI4K2A inh	Pin1 inhibitor	Tb PGK inh	Tb PFK block	PI5P4Ka inh
Cc1ccc(-c2csc(NC(=O)c3ccc(C)o3)n2)cc1	1	-3%	3%	-4%	0
CCC(C)Oc1ccc(/C=C/c2[nH]c(=O)[nH]c(=O)c2[N+](=O)[O-])cc1OC (stereo not drawn)	-26	0%	-7%	?	-58*
O=C(O)c1cccc(N2C(=O)/C(=C/c3ccc(SCc4ccc(Cl)cc4)o3)SC2=S)c1	-13	?	35µM*	18%	-73*
C=C(C)C(=O)Nc1cccc(C2=NOC3(C2)C[C@H](C(N)=O)N(C(=O)c2ccccc2)C3)c1 (stereo partly drawn)	-25	50%	11µM*	-29%	-28
Cc1ccn2c(=S)[nH]nc2c1	3	·	i	·	-78*
O=C(NCC1CCCCC1)c1cc2ccccc2cc1O	0	?	-3%	-1%	5
Cc1ccc(N=C2NC(=O)/C(=C/C=C/c3ccco3)S2)cc1	?	·	-14%	-20%	-78*
O=C(CCc1ccccc1)Nc1ncnc2c1C(c1ccccc1)c1c(ccc3ccccc13)O2 (stereo not drawn)	·	50%	·	·	·
Cc1ccc(NC(=O)N2CCC(NC(=O)c3ccco3)CC2)cc1	6	-1%	6%	-4%	-2
NC(=O)C1CCN(c2nccc(Cl)n2)CC1	·	-4%	·	·	·
C=CCN1C(=O)[C@@H](CC(=O)NCc2cccc3ccccc23)[C@]2(C(=O)OCC)CCCCC/C=C/12	-5	·	·	·	·
O=c1[nH]c(/C=C/c2ccccc2)c([N+](=O)[O-])c(=O)[nH]1	-18	2%	0%	1%	-76*
Cc1ccc2c(c1)C1CS(=O)(=O)N(Cc3ccc(F)cc3)CN1C2 (stereo not drawn)	-1	·	·	·	·
Cc1ccc2c(c1)c1ccc3c(c1n2C)C(=O)C=CC3=O	-22	40%	6%	-4%	-74*
CCN(CC)C(=O)Nc1ccc(OCC(O)CNC(C)(C)C)c(C(C)=O)c1 (stereo not drawn)	4	·	·	·	·
O=c1[nH]c(/C=C\c2cccc(F)c2)nc(O)c1[N+](=O)[O-]	-17	·	-8%	8%	-55*
COc1ccc2c(c1)Cc1sc(NC(=O)c3cccc(C)c3)nc1-2	-54*	6%	·	·	·
O=[N+]([O-])c1cc(Cc2ccccc2)cc(C=Nc2ccc(N3CCOCC3)cc2)c1O	?	?	-1%	-5%	-51*
O=c1[nH]c2ccccc2c(O)c1O	-6	9%	i	-26%	-96*
Cn1c(=O)c2c(ncn2CC(=O)OCC(=O)c2ccc(Br)cc2)n(C)c1=O	0	·	-3%	·	-57*
CC(=O)C(C(C)=O)C(NC(=O)c1cccnc1)(C(F)(F)F)C(F)(F)F	-8	-11%	-4%	-2%	-63*
COc1cc(/C=N/n2c(-c3ccccc3)n[nH]c2=S)cc(OC)c1O	7	1%	4%	4%	-22
O=C1NC(=O)/C(=C\c2ccc(O)cc2O)S1	-6	?	3%	0%	-92*
O=C1c2c(O)ccc(O)c2C(=O)c2c(NCCNCCO)ccc(NCCNCCO)c21	?	?	-19%	-11%	-66*!
CCC(C)N=C1Sc2nc3ccc(C)cc3cc2CN1CCOC (stereo not drawn)	-2	-1%	-2%	-8%	-53*
SMILES	PI4K2A inh	Pin1 inhibitor	Tb PGK inh	Tb PFK block	PI5P4Ka inh
CC1CCCC(C)N1C(=O)COC(=O)CN1C(=O)c2ccccc2C1=O (stereo not drawn)	4	-16%	-6%	-7%	-3
Cn1c(=O)n(Cc2ccccc2Cl)c(=O)c2c1[nH]c(=S)n2C	1	-12%	1%	-14%	-56*
O=C(c1ccc2c3n(nc2c1)-c1ccccc1CO3)N1CCOCC1	-55*	-2%	?	-21%	?
COc1ccc(C2=NOC(C(=O)NCc3ccccn3)C2)cc1 (stereo not drawn)	0	1%	-3%	-1%	?
COc1ccc2c(=O)n3nc(Nc4ccc5c(c4)CCC5)sc3nc2c1	·	-4%	·	·	·
Cc1cc(SCc2ccc([N+](=O)[O-])cc2)nc(=O)[nH]1	-3	8%	5%	?	-59*
O=C1C=C(O)c2c(O)cc(O)c(O)c2C1=O	?	·	?	·	-68*
Cc1ccc(CCn2c3c(c4cc(Cl)ccc42)CN(C)CC3)cn1	-5	·	·	·	·
COc1cc(/C=N/Nc2ccc(S(N)(=O)=O)cc2[N+](=O)[O-])cc(OC)c1O	-28	-4%	i	10%	2
Cn1ncc(S(=O)(=O)Cc2ccccc2)c(Br)c1=O	5	·	·	·	·
O=[S+]([O-])(NC[C@H]1CCC[C@H](CN[S+](=O)([O-])c2c(F)cccc2F)C1)c1ccc2c(c1)OCCO2	·	0%	·	·	·
COCCn1c(SCC(=O)Nc2cccc(C)c2C)nc2c(oc3ccccc32)c1=O	-66*	-9%	-1%	·	·
CCOC(=O)[C@@]12CN(C(=O)OC(C)(C)C)CC=C1N(Cc1ccc(OC)cc1)C(=O)[C@H]2CC(=O)NCC12CC3CC(CC(C3)C1)C2	-1	·	·	·	·
CCC(=O)N1CCc2cc(Br)c(S(=O)(=O)N3CCC(C(=O)NCCCOC(C)C)CC3)cc21	-2	·	·	·	·
Cc1nn(C2CCS(=O)(=O)C2)c(C)c1C=O (stereo not drawn)	0	-1%	17%	2%	-67*
C/C(=N\NC(=O)CSc1nc(C)[nH]c1[N+](=O)[O-])c1ccc(F)cc1	-1	-3%	0%	0%	-67*
O=C(CNC(=O)c1cccc(Br)c1)N/N=C/c1cc(Br)cc(Br)c1O	1	16%	1%	-1%	?
O=c1[nH]c(/C=C\c2ccccc2F)nc(O)c1[N+](=O)[O-]	-20	·	-1%	0%	-72*
Nc1ccc(NC(=O)c2ccc(C(=O)Nc3ccc(N)cc3)cc2)cc1	-3	-1%	0%	?	-14
c1ccc(-c2nnsc2-c2ccccc2)cc1	0	-3%	4%	2%	-60*
COc1ccc(C2Nc3ccccc3C(=O)N2Cc2ccccc2)cc1COc1ccc(C#N)cc1 (stereo not drawn)	·	15%	·	·	·
CCOC(=O)C1CCCN(C(=O)c2cc(F)cc(F)c2)CC1 (stereo not drawn)	2	·	·	·	1
O=C(CCn1nnc(-c2cccs2)n1)NCc1ccco1	3	·	·	·	·
Cc1c(N=C2NC(=O)/C(=C/c3cccc([N+](=O)[O-])c3)S2)c(=O)n(-c2ccccc2)n1C	·	·	·	0%	·

Screening results as filed in PubChem.
